{"source": "paper PMC5540273", "about": "(PLoS ONE, 2017);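 also: KINOMEscan kinase panel screen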"}
{"system": "MAP3K4", "conditions": "concentration: 1 μM, replicates: in singlicate; n = 1", "units": {"%Inh": "%"}}
{"smiles": "CCc1nc(-c2cccc(C)c2)c(-c2ccnc(NCc3ccccc3)c2)s1", "%Inh": 0}
{"smiles": "O=c1cc(N2CCOCC2)nc2n(Cc3cccc4ccccc34)ccn12", "note": "[GSK2333389]", "%Inh": 0}
{"smiles": "CN1c2ccc(NCc3ccc(F)cc3)cc2-c2c(cnn2C)S1(=O)=O", "%Inh": 11}
{"smiles": "Cc1ccc(NC(=O)c2ccnc(N3CCN(C)CC3)c2)cc1-c1ccc(C(=O)NCC2CC2)cc1", "note": "[GW775604]", "%Inh": 0}
{"smiles": "Cc1ccc(C(=O)NCC(N)=O)cc1-n1c(C)cc(OCc2ccc(F)cc2F)c(Br)c1=O", "%Inh": 22}
{"smiles": "COCCNC(=O)c1ccc(-c2cc(C(=O)NC3CC3)cc(F)c2C)cc1", "note": "[GW868318]", "%Inh": 30}
{"smiles": "COc1ccc(Nc2ncc(C#N)c(Nc3ccccc3C(N)=O)n2)cc1N1CCN(C)CC1.Cl", "note": "[GSK1558669]", "%Inh": 99.9}
{"smiles": "COc1ccc(S(=O)(=O)NC2CCN(c3cc(C)nc(Nc4cccc(C#N)c4)n3)CC2)cc1.O=C(O)C(F)(F)F", "note": "[GSK1653539]", "%Inh": 24}
{"smiles": "COc1ccc(Nc2nccc(N3CCC(NC(=O)Nc4cc(C)ccc4C)C3)n2)cc1", "note": "(stereo not shown) [GSK1379741]", "%Inh": 23}
{"smiles": "CC(C)(C)n1cnc2c(N)ncnc21", "note": "[SKF-97359]", "%Inh": 0}
{"smiles": "COc1cc2ncn(-c3cc(OCc4sccc4Cl)c(C(N)=O)s3)c2cc1OC", "note": "[GSK448459]", "%Inh": 0}
{"smiles": "COC(=O)Nc1nc2cc(Oc3ccc(NC(=O)Nc4cc(F)ccc4F)cc3)ccc2[nH]1.Cl", "note": "[GW701424]", "%Inh": 0}
{"smiles": "Cc1c2ccc(N(C)c3ccnc(Nc4cccc(S(N)(=O)=O)c4)n3)cc2nn1Cc1ccccc1.Cl.Cl", "note": "[GW787226]", "%Inh": 22}
{"smiles": "O=C(NCCNc1ccnc(Nc2ccc(F)cc2)n1)c1cc2ccccc2s1", "note": "[GSK1379874]", "%Inh": 0}
{"smiles": "CCn1cnc2c(N)ncnc21", "note": "[GW345098]", "%Inh": 11}
{"smiles": "O=C1Cc2cc(Nc3nc(NCc4cccc(S(=O)(=O)C(F)(F)F)c4)ncc3C(F)(F)F)ccc2N1", "%Inh": 6}
{"smiles": "Cl.Oc1cccc(Nc2ccnc3cc(-c4ccncc4)ccc23)c1", "note": "[GW494601]", "%Inh": 0}
{"smiles": "Cn1cc(-c2ccc3c(c2)CCN3C(=O)Cc2ccccc2Cl)c2c(N)ncnc21", "note": "[GSK2608885]", "%Inh": 86}
{"smiles": "NS(=O)(=O)CCc1cccc(Nc2nccc(-c3c(-c4cccc(NC(=O)c5c(F)cccc5F)c4)nn4ccccc34)n2)c1", "note": "[GSK336735]", "%Inh": 76}
{"smiles": "O=c1cc(N2CCOCC2)nc2n(Cc3cccc(Cl)c3Cl)c(C3CC3)nn12", "note": "[GSK2358994]", "%Inh": 19}
{"smiles": "COc1ccc(COc2cc(-n3cnc4ccccc43)sc2C(N)=O)cc1", "note": "[GSK1024304]", "%Inh": 20}
{"smiles": "c1ccc(-c2n[nH]cc2-c2ccnc3ccccc23)nc1", "note": "[GW271431]", "%Inh": 4}
{"smiles": "CN(C1=C(c2ccccc2)C(=O)NC1=O)c1ccccc1", "note": "[SB-334860]", "%Inh": 10}
{"smiles": "COc1ccc(CNC(=O)NC2CCN(c3ccnc(Nc4ccc(OC)cc4)n3)C2)cc1", "note": "(stereo not shown) [GSK1379727]", "%Inh": 10}
{"smiles": "COc1cc2c(cc1OC[C@@H](O)CO)ncc1c3ccc(C#N)cc3[nH]c21", "%Inh": 0}
{"smiles": "c1ccc(-c2cc(-c3c[nH]nc3-c3ccccn3)ccn2)cc1", "note": "[GW576604]", "%Inh": 0}
{"smiles": "Cc1cccc(-c2nc(-c3ccc(S(C)(=O)=O)cc3)sc2-c2ccncc2)c1", "%Inh": 0}
{"smiles": "Cc1cccc(Cn2ccn3c(=O)cc(N4CCOCC4)nc23)c1", "note": "[GSK2297542]", "%Inh": 0}
{"smiles": "Fc1ccc(-c2nn3c(OCC(F)(F)F)cccc3c2-c2ccncc2)cc1", "note": "[GW514784]", "%Inh": 0}
{"smiles": "N#Cc1c(N2CCOCC2)sc(-c2ccn[nH]2)c1-c1ccc(Cl)cc1", "%Inh": 2}
{"smiles": "COc1cc2c(cc1OCCN1CCN(C)CC1)ncc1c3ccc(C#N)cc3[nH]c21", "%Inh": 0}
{"smiles": "CC(=O)Nc1ccc(COc2ccc(Nc3ccnc4cc(-c5ccccn5)ccc34)cc2)cc1.Cl", "note": "[GW440148]", "%Inh": 0}
{"smiles": "[2H]C([2H])(c1cccc(C(F)(F)F)c1C)n1ccn2c(=O)nc(N3CCOCC3)cc12", "note": "[GSK2336394]", "%Inh": 25}
{"smiles": "COc1ccc(Nc2nccc(N3CCC(NC(=O)Nc4cccc(C(C)=O)c4)C3)n2)cc1", "note": "(stereo not shown) [GSK1379731]", "%Inh": 19}
